HSF1 inhib – HSF1 inhibition. actives 0.77% (n = 300,000). NIH3T3-HGL HSE-luciferase, MG132-induced, luminescence 8 h; hits give low values. activity change, negative = inhibition, % at 7.5 µM (by protocol). AID 2098;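 active = more than half of replicate wells show activity change below -50%, luminescence cut by over half; inconclusive = some wells, but at most half, below -50%; inactive = no replicate well below -50%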;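 note: luciferase reports HSF-1 transcriptional activity via heat shock element; 0% = median of DMSO wells and -100% = zero luminescence signal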
LGR2 antag – blocks bursicon-induced cAMP signaling via Drosophila LGR2. actives 0.35% (n = 380,000). HEK293 LGR2, CRE-luciferase, bursicon-stimulated, 4 h. AID 720647. inhibition, % at 9.99 µM;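 active = drop in luminescence signal, shown as inhibition above about 50% in the replicate tests, limit read from the data, passing the limit was not always enough; inconclusive = probably only some replicates passing the limit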;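 note: agonist challenge used bursicon conditioned medium at about half maximal strength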
HSF-1 act – increases HSF-1 driven luciferase reporter signal; AID 504408; activation, % at 9 µM; actives 1.7% (n = 300,000); NIH3T3-HGL HSF-1 luciferase reporter, MG132, 8 h; 100% = twice DMSO control signal;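 active = mean replicate activation of at least 50% with a set share of replicates each reaching 50%; inconclusive = only one of those two conditions met; inactive = mean below 50% and too few replicates reaching it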;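 note: 0% = median of the neutral control wells and 100% = twice that signal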
EBV LMP1 NFkB – Epstein-Barr LMP1 NF-kappaB reporter inhibition; LMP1-induced NF-kappaB luciferase reporter cells, luminescence; AID 504558; inhibition, % at 12.5 µM; actives 0.69% (n = 350,000); in the data active = inhibition above about 41%; inconclusive = no clear call, values can overlap the other calls;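 note: 0% = neutral control wells and 100% = reference inhibitor control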
TROY signal inh – inhibitors of TROY-dependent NF-kB signaling | Q293 LMP1-TROYcd NF-kB luciferase reporter, 4 h | AID 1347056 | inhibition, % at 10 µM | actives 0.98% (n = 360,000);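 active = compounds whose plate-normalised and pattern-corrected inhibition of the luciferase reporter signal at the single screening dose is 50% or more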
TWEAK-Fn14 inh – blocks TWEAK-Fn14 interaction in a reporter cell assay. TWEAK-stimulated Fn14 reporter cells, luciferase luminescence, 8 h. inhibition, % at 10 µM. actives 2% (n = 360,000). AID 1159606; in the data active = inhibition above about 50%
The depositor's hits bear a star; ? = inconclusive; · = not tested or not shown. In the library only some 3.6% were active in any assay of this set; here they are far more common.

SMILES	HSF1 inhib	LGR2 antag	HSF-1 act	EBV LMP1 NFkB	TROY signal inh	TWEAK-Fn14 inh
C[C@H]1CN([C@@H](C)CO)C(=O)Cc2cc(NS(=O)(=O)c3ccc(Cl)cc3)ccc2O[C@@H]1CN(C)Cc1ccc(C(=O)O)cc1	·	1	·	·	·	·
O=C(NCc1ccc(F)cc1)c1cnn2ccccc12	13	-21	17	-17	-43	7
O=C1CC(c2ccccc2)CC(O)=C1C=NCc1ccc(Cl)c(Cl)c1 (configuration not stated)	2	·	16	7	·	76*
COc1ccc2c3c(n(C)c2c1)[C@@H](CO)N(C(=O)c1ccccn1)CC31CCN(C(=O)Cc2ccccc2)CC1	·	1	·	·	·	·
Cc1cc(N2CCOCC2)nc2ccc(NC(=S)NCCC(C)C)cc12	10	1	9	-6	-30	-8
CCCC(=O)Nc1ccc2c(c1)OC[C@@H](C)N(CCc1ccccc1)C[C@H](C)[C@@H](OC)CN(C)C2=O	·	-4	·	·	·	·
COc1ccccc1-n1c(=O)c(C#N)c(-c2ccc([N+](=O)[O-])cc2)c2cc(C(=O)c3cc(F)ccc3O)cnc21	4	-2	11	3	8	1
Clc1cccc(Cc2c(-c3ccco3)nc3c4ccccc4ccn23)c1	·	12	·	·	0	69*
O=C(Nc1cccnc1)c1cc(-c2ccc3c(c2)OCO3)on1	19	63*	15	-9	36	77*
C[C@H](CO)N1C[C@H](C)[C@H](CN(C)S(=O)(=O)c2ccc(C(F)(F)F)cc2)OCc2ccccc2-c2c(n(C)c3ccccc23)C1=O	·	53*	·	·	·	·
O=C(NCc1cccnc1)/C(=C\c1ccc(-c2ccc(Br)cc2)o1)S(=O)(=O)c1ccccc1	22	102*	39	63*	83*	100*
O=C(Nc1ccc2c(c1)OCCO2)c1ccc(Cl)cc1Cl	32	52*	?	-6	-42	33
C/C(=N\NC(=O)c1cccc2ccccc12)c1cccs1	8	-23	23	-8	-58	-5
Cc1ccc2nc(-c3ccc(NC(=S)NC(=O)C(C)C)cc3)sc2c1	-4	·	-3	-48	-21	-10
COc1ccc(CCC(=O)Nc2ccc(C)c([N+](=O)[O-])c2)cc1	3	·	14	62*	2	-17
COc1ccc(S(=O)(=O)Nc2ccc3c(c2)C(=O)N([C@@H](C)CO)C[C@@H](C)[C@H](CN(C)S(=O)(=O)c2cn(C)cn2)OCCCC[C@@H](C)O3)cc1	·	-9	·	·	·	·
O=C(/C=C/c1cccnc1)c1ccc([N+](=O)[O-])cc1	2	20	5	0	21	17
O=C(NC1CCSc2ccccc21)c1ccccc1F (configuration not stated)	8	-18	22	1	-9	-7
Nn1c(=S)[nH]c2sc3c(c2c1=O)CCCC3	-2	6	0	1	75*	53*
CCC(=O)NC(=S)Nc1ccc(NC(=O)COc2ccc(Cl)c(C)c2)cc1	45	·	79*	-9	-54	32
N=c1n(Cc2ccccc2)c2ccccc2n1CC(O)COc1ccc(Cl)cc1Cl (configuration not stated)	-2	101*	12	-13	60*	29
CN1CCN(Cc2cccc(Oc3ccccc3)c2)CC1	-1	-14	-2	-4	-9	7
Cc1ccc(-c2cc(C(=O)N/N=C/c3c(C)nn(-c4ccccc4)c3C)n[nH]2)s1	4	-19	-22	4	28	51*
Cc1cc(SCC(=O)N/N=C/c2ccc(O)c(O)c2)c(C)cc1Br	41	·	63*	8	19	5
CC1=NN(c2nc(N)nc(/C(C#N)=C/c3ccc([N+](=O)[O-])o3)n2)C(C)(C)C1	·	-26	·	0	-1	71*
SMILES	HSF1 inhib	LGR2 antag	HSF-1 act	EBV LMP1 NFkB	TROY signal inh	TWEAK-Fn14 inh
Cc1cc(C(F)(F)F)c(C#N)c(SCC(=O)Nc2nc3ccccc3s2)n1	-73*	36	-77	-23	85*	89*
CC[C@H](C)/C=C(C)/C=C/C(=O)Cc1cc(O)c(C)c(O)c1C=O	44	·	78*	-2	4	8
CC(C)C#Cc1ccc2c(c1)O[C@H](CN(C)C(=O)c1ccncc1)[C@H](C)CN([C@@H](C)CO)S2(=O)=O	·	5	·	·	·	·
COc1ccc(NC(=O)c2csc3c2CCCCC3)c(OC)c1	-3	-3	29	3	-7	1
Cc1cc(C)c2nc(NNC(=O)c3ccc(S(=O)(=O)N4CCc5ccccc5C4)cc3)sc2c1	-27	·	-37	?	-17	-16
N/C(=N\OCc1ccc([N+](=O)[O-])cc1)c1ccccn1	-43	·	-48	73*	·	·
Cc1ccc2c(Cl)cc(Cl)c(O)c2n1	·	11	·	40	36	101*
C=C1C(=O)[C@]23C[C@H]1CC[C@H]2[C@]1(C)[C@@H](OC(C)=O)CC[C@@](C)(C(=O)OC)[C@H]1C[C@@H]3OC(C)=O	·	29	·	·	24	85*
COc1ccc(-c2ccc(C(=O)O)o2)c([N+](=O)[O-])c1	0	5	0	4	10	9
O=C1/C(=C/c2ccc([N+](=O)[O-])cc2)CCc2ccccc21	20	·	30	·	·	·
COc1ccc(/C=C/C(=O)c2cc(F)ccc2OC(=O)c2ccccc2C)cc1OC	-2	32	-3	-12	24	53*
COc1ccc(C(=O)COC(=O)CCN2C(=O)C3C4CC(C(Br)C4Br)C3C2=O)cc1 (configuration not stated)	-62*	·	-71	-3	6	-6
COCC(=O)N1C[C@@H](C)[C@H](OC)CN(C)C(=O)c2cc(NC(=O)Nc3ccccc3)ccc2OC[C@H]1C	·	13	·	·	·	·
Cc1noc(C)c1NC(=O)Nc1cccc2c1O[C@H](CN(C)S(=O)(=O)c1cn(C)cn1)[C@H](C)CN([C@@H](C)CO)C2=O	·	-3	·	·	·	·
CCSc1nnc(NC(=O)c2ccccn2)s1	43	·	?	20	-11	27
O=C(NC(Nc1nc2ccc([N+](=O)[O-])cc2s1)(C(F)(F)F)C(F)(F)F)c1ccccc1Cl	-12	35	-10	53*	66*	90*
Cc1cc(C)n2nc(-c3ccc(Br)cc3)cc2n1	27	-84	52*	-47	-26	-15
C[C@H]1CCCCO[C@H](CN(C)S(=O)(=O)c2ccc(F)cc2)[C@@H](C)CN([C@@H](C)CO)C(=O)c2cc(NC(=O)Nc3ccc(F)cc3)ccc2O1	·	8	·	·	·	·
CN1C(=O)c2cc(NC(=O)Nc3ccccc3)ccc2OC[C@@H]2O[C@@H](CC(=O)O)CC[C@H]21	·	1	·	·	·	·
O=C(/C=C/c1ccccc1Cl)Nc1cccnc1	28	-51	58*	-16	-41	1
CCCNC(=O)C[C@@H]1C[C@H]2c3cc(NC(=O)NC4CCCCC4)ccc3O[C@H]2[C@@H](CO)O1	·	-9	·	·	·	·
O=C1CC(C(=O)Nc2ccc(Br)cc2)C2(CCCC2)O1 (configuration not stated)	-4	2	1	·	·	·

Screening data: PubChem BioAssay, several laboratories
